Outcome and AC50 data for 40 compounds are collected here from PubChem BioAssay (EPA / NIEHS).

Molecules are shown by their SMILES. Calls of active or inactive are those of the source. The calls were made as follows: active = hit-call score of the fitted dose curve at least 0.9, where 1 is the maximum; inactive = score below 0.9.

Read-out in this assay: Keratin 19 (KRT19), KRT19 (gene 3880)
Kind of assay: LTEA_HepaRG_KRT19: Life Technologies and Expression Analysis (LTEA) Assay for Keratin 19 (KRT19) using HepaRG (AID 2283512). To be noted: mRNA level, 48 h; actives raise or lower the signal. On the procedure:
LTEA_HepaRG is a cell based, multiplexed-readout assay that uses HepaRG, a human liver cell line, with measurements taken at 48 hours after chemical dosing on a 96-well plate.LTEA_HepaRG_KRT19 is one of 102 assay component(s) measured in the LTEA HepaRG cell culture assay. It is a marker of Cell proliferation, survival, death.Data from the assay component LTEA_HepaRG_KRT19 was analyzed into 1 endpoint. This assay endpoint, LTEA_HepaRG_KRT19, was analyzed with bidirectional fitting relative to DMSO as the negative control and baseline of activity. Using a type of inducible reporter, measures of mRNA induction for gain or loss-of-signal activity can be used to understand regulation of transcription factor activity. To generalize the intended target to other relatable targets, this assay endpoint is annotated to the filaments intended target family, where the subfamily is keratin.
A total of 1060 chemcials from the ToxCast library were tested in eight-point concentration-response experiments. Cell culture and cytotoxicity assays were conducted at Thermo Fisher Scientific's Custom Services facility (Madison, WI). A single lot of human HepaRG cells (Thermo Fisher Scientific, Frederick, MD) was used for the cell culture experiments. 96-well format collagen type I coated plates of human HepaRG cells were prepared using established methods. Briefly, cryopreserved HepaRG cells were thawed, plated at a density of approximately 100,000 cells/well in HepaRG Thaw, Plate, and General Purpose media (HPRG770, Thermo Fisher Scientific), and incubated for 48 hours. 0.5% DMSO was selected as vehicle control to balance the requisite need of DMSO in HepaRG cultures to maintain differentiation (for example, baseline metabolism, proportions of hepatocytes vs. cholangiocytes), while enabling further hepatic receptor pathway activation (for example, PXR and CAR) in response to chemical exposure. 48 hours after plating, the culture medium was replaced with HepaRG Serum-Free Incudtion Media. Cells were exposed to each test chemical in duplicate and maintained in CO2 incubators for another 48 hours. Chemical plates were thawed to room temperature and 200x concentrations of treatment groups were prepared. 8-point conentration-reponse curves were made with the highest exposure at 100 uM, followed by half-log dilutions, all in 0.5% DMSO. Each test plate contained variouse controls, induction positive controls (1mM phenobarbital), cytotoxicity positive controls ([…] aflatoxin B1), vehicle controls (0.5% DMSO), and total lysis controls (0.5% DMSO). Cell morphology images were taken using an Essen IncuCyte FLR automated microscope, with six 96-well plates imaged in about 24 minutes. Images were captured and exported and JPEG files. Spent culture media was transfered to black-well plates for the LDH assay, and remaining media was sorted at -80 C for later use. Cells were treated with RLT buffer and frozen until shipped for gene expression analysis. Total RNA was isolated from the cell suspension in 75 uL of Buffer RLT (Qiagen, Germantown, MD 20874) by Quintiles/Expression Analysis (Durham, NC) using a custom isolation procedure. Total RNA from each plate well was transferred to a preamplification plate. Fluidigm's 96.96 Dynamic ArrayTM (Fluidigm, Amsterdam, the Netherlands) technology was used for gene expression analyses by quantitative reverse transcription polymerase chain reaction (qRT-PCR, performed by Quintiles/Expression Analysis, Durham, NC)89. Standard TaqManTM Assays (Applied Biosystems/ThermoFisher Scientific, Foster City, CA) were used to assess the expression of 93 genes selected based on their selectivity and sensitivity to important hepatic receptors known to be modulated by environmental chemicals; importance in human hepatocyte functionality; and hepatotoxicity. […]
With `O=C(OCCCCCCOC(=O)c1ccccc1)c1ccccc1`, the result was inactive.

In the case of `CCN(CC)C(=O)c1cc(S(=O)(=O)Cc2ccccc2)c(N2CCC(c3ccccc3)CC2)cc1N(CC)CCN(C)C`, the compound was classed as inactive. As for `CCCCCCCCCCCO`, the result was inactive.

Consider `O=C(O)Cc1cc(I)c(Oc2ccc(O)c(I)c2)c(I)c1`, for which the AC50 (commonly the concentration at which the activity in the assay is half-maximal) was 0.631 µM (active).

For `Cc1oc2c(NC(=O)c3c(Cl)cccc3Cl)cccc2c1C(C)(C)O`, the half-maximal activity concentration (AC50) is 50 µM (active). Same read-out and setting: the value for `Clc1ccccc1C(c1ccccc1)(c1ccccc1)n1ccnc1` was 20.2 µM (active). For the compound `O=C1c2ccccc2C(=O)N1CCc1noc(-c2ccc(CN3CCCCCC3)s2)n1`, the result was inactive. Regarding `CCN(Cc1cccnc1)C(=O)c1cccc(Cl)c1[C@]1(C)C(=O)N(Cc2ccc(OC)cc2OC)c2ccc(Cl)cc21`, the AC50 was 27 µM (active). On to `Cc1occc1C(=O)Nc1ccc(C(=O)N2CCC(F)(F)/C(=C\C(=O)N3CCC(N4CCCCC4)CC3)c3ccccc32)cc1`, for which the AC50 was 49.6 µM (active). With `CO[C@H]1/C=C/O[C@@]2(C)Oc3c(C)c(O)c4c(O)c(c(/C=N/N5CCN(C)CC5)c(O)c4c3C2=O)NC(=O)/C(C)=C\C=C\[C@H](C)[C@H](O)[C@@H](C)[C@@H](O)[C@@H](C)[C@H](OC(C)=O)[C@@H]1C`, the compound was classed as inactive. Take `O=c1[nH]sc2ccccc12`: the compound was called inactive. Same read-out and setting: the value for `CCCCOC(=O)c1ccc(O)cc1` was “inactive”; that for `Cc1cccc2ccccc12` was “inactive”; that for `CC[C@H](NC(=O)c1cc(F)ccc1NS(=O)(=O)c1cccc2cccnc12)c1ccccc1` was “inactive”. The same measure, in the same setting: the value for `CCCCCCCCCCCCO` was “inactive”; that for `O=C=NCCCCCCN=C=O` was “inactive”.

Consider `CN(C[C@@H](CC[N+]12CCC(C3CCCCC3)(CC1)CC2)c1ccc(Cl)c(Cl)c1)C(=O)c1cc(C(F)(F)F)cc(C(F)(F)F)c1`, for which the AC50 is 26.4 µM (active). In the case of `OC12N=C(c3ccccc3)SC1Cc1cc(Cl)ccc12` (stereo not given), the AC50 was 16.5 µM (active).

For `CCCC(=O)OCCC(C)C`, the call was inactive.

`O=C1CCC(C2CCCCC2)CC1`: the call was inactive. Turning to `COCC(C)OCC(C)OCC(C)O` (stereo not given), the compound was called inactive.

For `c1ccc(C[n+]2cccc3ccccc32)cc1`, the AC50 was 28.6 µM (active).

Regarding `CC(C)(C)c1csc(-c2cc3cc(OCc4ccccc4CC(=O)O)ccc3o2)n1`, the outcome was inactive. As for `CN1C(=O)N(c2ccccc2Br)Cc2cnc(Nc3ccc4c(c3)OCC(CO)O4)nc21` (stereo not given), the concentration at half-maximal activity (AC50) was 6.5 µM (active).

On to `COc1ccc2cc(S(=O)(=O)N[C@H](CC(=O)N[C@H](Cc3ccc(CN4[C@H](C)CCC[C@@H]4C)cc3)C(=O)N(C)C(C)C)c3ccc4c(c3)OCO4)ccc2c1`, for which the concentration at half-maximal activity (AC50) is 12 µM (active). Take `O=C(O)Cn1c(=O)n(Cc2ccc(Br)cc2F)c(=O)c2ccc(Cl)cc21`: the AC50 is 50 µM (active).

In the case of `C[C@]12CC[C@@H]3c4ccc(O)cc4CC[C@H]3[C@@H]1CCC2=O`, the compound was called inactive.

Take `CC(=O)N1CCN(c2ccc(OC[C@H]3CO[C@](Cn4ccnc4)(c4ccc(Cl)cc4Cl)O3)cc2)CC1`: the AC50 is 12.2 µM (active). The same measure, in the same setting: the value for `NCc1cccc(C2CCN(C(=O)c3ccc(C#Cc4ccccc4F)o3)CC2)c1` was 9.92 µM (active); that for `CC1(C)NC(=O)N(c2ccc([N+](=O)[O-])c(C(F)(F)F)c2)C1=O` was 67.8 µM (active). `CN1C(=O)CC[C@H]1c1cccnc1`: the call was inactive. Take `O=C(Nc1ccc(Cl)cc1)Nc1ccc(Cl)c(Cl)c1`: the AC50 was 14.6 µM (active). In the case of `O=C(O)c1ccccc1C(=O)OCc1ccccc1`, the compound was called inactive. In the case of `OCCO`, the result was inactive.

In the case of `CCOC(=O)O[C@H](C)OC(=O)c1ccc2c(c1)cc(C(=O)NC1CCN(C(C)C)CC1)n2Cc1cc(-c2ccc(Cl)s2)on1`, the call was inactive. For the compound `CCCOC(=O)c1cc(O)c(O)c(O)c1`, the compound was called inactive. With `CCCCCCCCOC(=O)c1cc(O)c(O)c(O)c1`, the half-maximal activity concentration (AC50) is 27.1 µM (active). As to `NC(=O)c1nc(-c2cccc(-c3cc(F)ccc3OCC(F)(F)C(F)(F)F)c2)n[nH]1`, the AC50 was 12.1 µM (active). On to `CCCCOC(=O)CC(CC(=O)OCCCC)(OC(C)=O)C(=O)OCCCC`, for which the call was inactive.

For `C[C@]12CC[C@@H]3c4ccc(O)cc4CC[C@H]3[C@@H]1CC[C@H]2O`, the compound was classed as inactive.
